Screening data as filed in PubChem BioAssay.
In the library only some 2.7% were active in any assay of this set; here they are far more common.
HIV Env fusion = inhibitors of HIV-1 Env-driven cell-cell fusion, primary screen, HeLa-JRFL effector, CEM21 target cells, luciferase. inhibition, % at 12.3 µM. hit rate 1.1% among 360,000. AID 651610, 2012;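 active means mean replicate inhibition score of at least 50 and every replicate individually at or above 50; inconclusive means only one of the two criteria met; inactive means mean below 50 and not all replicates reaching 50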;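 further: 0% = plate neutral controls and 100% = maraviroc near 300 nM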
INS-1E GSIS act = GLuc luminescence reporter in INS-1E cells, primary screen for activators of glucose-dependent secretion of insulin | activation, % at 16.6 µM | AID 743287, 2014 | hit rate 0.61% among 370,000 | INS-1E GLuc reporter insulin secretion, 2-3 h;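 active means lowest replicate activation of at least 40%, so every replicate reaches that level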;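 further: 0% = median of neutral control wells and 100% = median of IBMX positive control wells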
MITF TRPM1 HTS = activators of MITF-driven TRPM1 promoter reporter, primary screen, cell-based, SK-MEL-5, luciferase, single point. AID 588334, 2011. SK-MEL-5 TRPM1-promoter luciferase, 24 h; % of positive control, neutral wells = 0. hit rate 0.75% among 300,000. activation, % at 12.5 µM;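 active means mean activation of at least 80% with every replicate also reaching 80%; inconclusive means mean reaches 80% but some replicate falls short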;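 further: 0% = neutral control wells and 100% = parthenolide positive control wells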
CFTR F508del cor = F508del CFTR correction, initial screen, CFBE line, single point; hit rate 0.36% among 350,000; activity (quench increase), % at 7.58 µM; CFBE cells, YFP halide quenching; stimulated with forskolin plus potentiator P3; % fluorescence drop versus neutral controls; AID 720511, 2013;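 active means mean added fluorescence quench of at least 8% versus neutral control, with both replicates also reaching 8%; inconclusive means only one of the mean or replicate conditions met; inactive means mean below 8% and not both replicates reaching 8%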;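 further: cells transiently co-express mutant CFTR-F508del with the halide-sensitive YFP; corrector assay measuring rescue of mutant channel to the surface after 24 h compound exposure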
Wnt act = Wnt/beta-catenin pathway activators, primary screen, cell-based, plate reader, single point; Wnt/beta-catenin reporter cell assay, activator; activation, % at 9.35 µM; hit rate 1.2% among 300,000; in the data active means activation above about 30%, passing the limit was not always enough; inconclusive means no clear call, values can overlap the other calls;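 further: 0% = neutral control wells and 100% = positive control wells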
Starred values were filed as active, the others as inactive; i = inactive; ? = inconclusive; / = no result given; [ ] = another dose, or the depositor's remark.

SMILES	HIV Env fusion	INS-1E GSIS act	MITF TRPM1 HTS	CFTR F508del cor	Wnt act
COc1cc(NC(=O)c2ccco2)c(OC)cc1NC(=O)c1cc(OC)c(OC)c(OC)c1	-53	-4	/	/	1
CC(C)(C)NC(=O)/C=C/c1ccc(C(F)(F)F)cc1	10	0	11	-1	77*
O=C1CC(c2ccsc2)c2ccc3ccccc3c2N1 (stereo not given)	33	-9	12	2	1
O=C(C[C@H]1C=C[C@@H](NC(=O)c2ccc(F)cc2)[C@@H](CO)O1)NCc1ccncn1	-6[16.7 µM]	14	/	-3	/
Cc1ccc(-c2cc3nc(-c4ccc(Br)cc4)cc(N)n3n2)cc1	/	-5	-13	/	7
COc1ccc(NC(=O)Nc2ccc3oc(C)nc3c2)cc1	-32	10	44	-1	40*
c1ccc(-c2csc3ncnc(NCCCN4CCOCC4)c23)cc1	/	/	-9	/	/
CCC(=O)OCC(=O)N=c1sccn1Cc1ccc(C)cc1	-7	3	-5	-2	8
O=C(N/N=C/c1ccc(N2CCOCC2)cc1)c1cccs1	-18	15	43	-1	56*
CCCS/C(N)=N/N=C/c1cc(C)ccc1O	/	/	123*	/	/
O=C(O)Cn1nnc2ccccc21	-11	29	8	0	2
NCCCCCNC(=O)[C@@H]1C[C@@H]2C(=O)N[C@@H](Cc3ccccc3)C(=O)N2[C@@H]1c1ccc(O)cc1	-11[16.7 µM]	/	/	0	/
CCOc1c(C)cnc2c1c(=O)n(Cc1ccc(Cl)cc1)c(=O)n2C	85*	7	-6	1	-1
COc1ccc(NC(=O)C[C@H]2CC[C@H]3[C@@H](COc4ccc(NC(C)=O)cc4C(=O)N3C)O2)cc1	-9[16.7 µM]	-2	/	2	/
COc1ccc(S(=O)(=O)N2CCC(C(N)=O)(N3CCCCC3)CC2)cc1OC	-2	71*	-4	0	0
CC1CCN(C(=O)c2ncn3c2C(=O)NC[C@@H]3C)CC1	101*	-22	/	-3	0
C[C@H](CO)N1C[C@H](C)[C@H](CN(C)S(=O)(=O)c2ccc(Cl)cc2)Oc2ccc(NS(=O)(=O)c3ccccc3)cc2CC1=O	55*[16.7 µM]	10	/	0	/
CCC(=O)Nc1ccc2c(c1)C(=O)N(C)C[C@H](OC)[C@@H](C)CN(C(=O)CC1CC1)[C@H](C)CO2	/	0	/	2	/
CC(=O)N(C)C[C@@H]1Oc2cc(C3=CCCCC3)ccc2S(=O)(=O)N([C@H](C)CO)C[C@@H]1C	6[16.7 µM]	0	/	-3	/
COc1cccc(S(=O)(=O)Nc2ccc3c(c2)[C@@H]2C[C@H](CC(=O)NCc4cccc(F)c4)O[C@@H](CO)[C@@H]2O3)c1	29[16.7 µM]	-10	/	3	/
CC(C)NC(=O)N1C2CN(Cc3ccc(F)cc3)CC1C2c1ccc(Br)cc1 (stereo not given)	/	-10	/	/	/
Cc1ccc(S(=O)(=O)Nc2ccc3c(c2)C(=O)N([C@H](C)CO)C[C@@H](C)[C@H](CN(C)Cc2ccc(C(F)(F)F)cc2)OCCCC[C@@H](C)O3)cc1	65*[16.7 µM]	-5	/	3	/
C=CCN=C1S/C(=C\c2ccc(N(C)C)cc2)C(=O)N1CC=C	-35	/	99*	0	37*
O=C(C[C@H]1CC[C@@H](NC(=O)Nc2cc(F)ccc2F)[C@H](CO)O1)Nc1ccc(-c2ccccc2)cc1	11[16.7 µM]	-10	/	0	/
CCCCN1CC(COCc2ccccc2)Oc2cccc(Oc3ccc(C(C)C)cc3)c2S1(=O)=O (stereo not given)	63*	0	-6	-1	-7
COc1cccc(C(=O)Nc2ccc3c(c2)C(=O)N(C)C[C@H](OC)[C@@H](C)CN(CCc2ccccc2)[C@H](C)CO3)c1	55*[16.7 µM]	-45	/	-6	/
C=CCNC(=O)[C@@H]1[C@H]2C(=O)O[C@H](c3ccccc3)[C@H](c3ccccc3)N2[C@H](c2ccc(OCCO)cc2)[C@@]12C(=O)Nc1ccc(C#CCNC(N)=O)cc12	7[16.7 µM]	/	/	-1	/
Nc1c(C(=O)Nc2ccc3c(c2)OCCO3)nnn1Cc1cccc(Cl)c1	/	2	101*	2	47*
CCOC(=O)c1ccc(-c2ccc(C=O)o2)cc1	-75	/	58	1	53*
Cc1c(C(=O)N(C)C)sc(NC(=O)c2cccc([N+](=O)[O-])c2)c1C#N	-166	/	23	/	7
